In PubChem BioAssay one finds z-score and composite z-score data, which are given here for 13 compounds.

The nature of assay [1]: optical density shifts of acrAB sulA E. coli – strain DRC41, OD650, 48 h, E. coli filamentation inducer project, primary screen (AID 1152).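 Note: E. coli MC1000 strain DRC41 lacking acrAB efflux pump and sulA.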 The settings on record: higher = more signal, called active from +8 up or from −8 down.
Assay [2] can be described thus: probe aLefty1 binding on compound microarray – biochemical, small-molecule microarray, 635/667 nm fluorescence, primary screen (AID 1153).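 Note: score merges spot fluorescence with signal-to-noise ratio from the scanned slide images.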 As to conditions: higher = more signal.
Assay [3] in a line: plasmodial surface anion channel blockers, osmotic lysis – cell-based, P. falciparum Indochina, OD700, 1 h, primary screen (AID 1154). The settings on record: P. falciparum Indochina infected RBC osmotic lysis, higher = more signal, called active from +8 up or from −8 down.
Assay [4] is described as follows: plasmodial surface anion channel blockers, osmotic lysis – cell-based, P. falciparum Indochina, OD700, 2 h, primary screen (AID 1155).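 Note: lysis reports solute entry through the parasite surface anion channel PSAC.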 The settings on record: P. falciparum Indochina infected erythrocytes, higher = more signal, called active from +8 up or from −8 down.
Assay [5] in a line: changes in parasitized red cell lysis, either direction – P. falciparum Indochina, OD700, 3 h, PSAC antagonist project, primary screen (AID 1156). As to conditions: P. falciparum-infected erythrocytes, osmotic lysis, higher = more signal, called active from +8 up or from −8 down.
Assay [6] can be described thus: plasmodial surface anion channel blockers, osmotic lysis – cell-based, P. falciparum Indochina, OD700, 18 h, primary screen (AID 1157). The settings on record: P. falciparum Indochina infected erythrocytes, osmotic lysis OD700, 18 h; higher = more signal, called active from +8 up or from −8 down.
A short description of assay [7]: S6 kinase pathway phospho-S6 level changes – cell-based, A549, cytoblot, luminescence, serum-stimulated, primary screen (AID 1158).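 Note: serum-stimulated A549 lung adenocarcinoma cells; signal is phosphorylated S6 detected by cytoblot immunostaining with HRP secondary.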 The settings on record: 5 h, higher = more signal.
Assay [8] deals with NADPH oxidase 2 (Homo sapiens) (UniProt P04839). Kind of assay: compounds shifting NOX2 Amplex Red fluorescence – cell-based, HEK293-NOX2, PMA-stimulated, NOX inhibitor project, primary screen (AID 1159). Note: test concentration not given here. The settings on record: 45 min, higher = more signal, called active from +8 up or from −8 down.
Assay [9] has as its target NADPH oxidase 4 (Homo sapiens) (UniProt Q9NPH5). The assay can be described thus: compounds shifting NOX4 Amplex Red fluorescence – cell-based, HEK293-NOX4, tetracycline-induced, NOX inhibitor project, primary screen (AID 1160). As to conditions: HEK293-NOX4, Amplex Red H2O2 fluorescence, 45 min; higher = more signal, called active from +8 up or from −8 down.
Assay [10] concerns the target NADPH oxidase 5 (Homo sapiens) (UniProt Q96PH1). The assay can be described thus: compounds shifting NOX5 Amplex Red fluorescence – cell-based, HEK293-NOX5, NOX inhibitor project, primary screen (AID 1161). As to conditions: HEK293-NOX5, ionomycin, 45 min, higher = more signal.

Activity calls are given as the source filed them.

NADPH oxidase 2 (Homo sapiens), sequence (P04839 whole entry, looked up): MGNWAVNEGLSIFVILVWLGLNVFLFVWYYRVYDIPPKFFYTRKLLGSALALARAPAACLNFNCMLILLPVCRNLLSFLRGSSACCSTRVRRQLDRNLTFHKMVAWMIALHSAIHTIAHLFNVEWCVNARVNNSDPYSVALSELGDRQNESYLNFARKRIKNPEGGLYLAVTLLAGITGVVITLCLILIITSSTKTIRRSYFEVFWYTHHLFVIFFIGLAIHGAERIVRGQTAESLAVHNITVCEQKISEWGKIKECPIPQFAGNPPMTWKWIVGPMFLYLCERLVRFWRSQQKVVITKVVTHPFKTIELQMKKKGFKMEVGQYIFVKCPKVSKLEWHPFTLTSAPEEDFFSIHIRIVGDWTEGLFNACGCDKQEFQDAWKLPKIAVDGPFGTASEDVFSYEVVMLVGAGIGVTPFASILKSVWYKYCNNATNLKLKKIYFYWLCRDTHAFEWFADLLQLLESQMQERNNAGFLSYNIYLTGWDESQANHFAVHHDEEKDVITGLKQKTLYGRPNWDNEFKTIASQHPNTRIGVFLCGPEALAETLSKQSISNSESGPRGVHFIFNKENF
NADPH oxidase 4 (Homo sapiens), sequence (Q9NPH5 whole entry, looked up): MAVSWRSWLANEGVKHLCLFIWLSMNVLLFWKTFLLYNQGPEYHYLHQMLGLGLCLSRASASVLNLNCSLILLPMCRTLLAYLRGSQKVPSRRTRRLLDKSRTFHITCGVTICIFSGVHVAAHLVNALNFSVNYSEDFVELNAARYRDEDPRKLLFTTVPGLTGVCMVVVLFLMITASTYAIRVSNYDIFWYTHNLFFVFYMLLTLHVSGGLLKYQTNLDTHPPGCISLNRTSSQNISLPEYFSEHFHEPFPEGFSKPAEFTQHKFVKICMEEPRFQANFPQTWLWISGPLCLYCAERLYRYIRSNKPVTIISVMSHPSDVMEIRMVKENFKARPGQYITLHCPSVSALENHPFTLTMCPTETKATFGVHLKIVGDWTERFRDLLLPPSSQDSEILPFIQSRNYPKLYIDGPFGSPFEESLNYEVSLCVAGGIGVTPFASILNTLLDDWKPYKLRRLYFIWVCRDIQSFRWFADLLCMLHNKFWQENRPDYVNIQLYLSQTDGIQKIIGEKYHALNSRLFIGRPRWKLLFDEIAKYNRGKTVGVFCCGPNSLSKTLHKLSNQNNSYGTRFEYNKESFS
NADPH oxidase 5 (Homo sapiens), sequence (Q96PH1 whole entry, looked up): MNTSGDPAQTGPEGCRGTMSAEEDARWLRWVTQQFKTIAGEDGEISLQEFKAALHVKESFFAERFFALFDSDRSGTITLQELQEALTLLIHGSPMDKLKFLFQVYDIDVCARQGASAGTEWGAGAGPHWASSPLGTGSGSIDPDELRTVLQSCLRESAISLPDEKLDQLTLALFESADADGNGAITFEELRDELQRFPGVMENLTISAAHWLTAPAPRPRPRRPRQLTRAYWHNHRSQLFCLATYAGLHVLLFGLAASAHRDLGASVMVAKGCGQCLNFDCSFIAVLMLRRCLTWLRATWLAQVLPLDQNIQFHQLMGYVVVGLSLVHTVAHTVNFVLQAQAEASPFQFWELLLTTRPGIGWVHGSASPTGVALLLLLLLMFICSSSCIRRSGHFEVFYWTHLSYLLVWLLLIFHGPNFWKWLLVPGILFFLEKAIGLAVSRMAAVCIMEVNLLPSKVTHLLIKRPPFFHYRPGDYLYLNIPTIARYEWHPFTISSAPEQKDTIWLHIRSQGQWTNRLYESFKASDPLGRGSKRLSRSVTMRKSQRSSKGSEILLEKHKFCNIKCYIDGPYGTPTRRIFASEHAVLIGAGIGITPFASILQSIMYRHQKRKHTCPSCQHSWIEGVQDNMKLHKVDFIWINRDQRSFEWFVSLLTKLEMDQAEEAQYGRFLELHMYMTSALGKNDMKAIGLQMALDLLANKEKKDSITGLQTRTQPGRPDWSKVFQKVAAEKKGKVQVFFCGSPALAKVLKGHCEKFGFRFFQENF

For the compound `O=C1C2C=CC(C(O)c3ccco3)N(Nc3ccccc3)C2C(=O)N1c1ccccc1` (stereo not given), the z-score in assay [1] is -0.292 (inactive); in [3], 0.89 (inactive); in assay [4], -0.0044 (inactive); in assay [5] it was -0.284 (inactive); in assay [6], 0.851 (inactive); in assay [7], -0.647. Also, the z-score is -1.61 (inactive) in [8], -2.98 (inactive) in assay [9] and -2.52 in assay [10]. Besides, the composite z-score in assay [2] was -0.0302.
Turning to `CC(C)C[C@@H]1NC(=O)[C@@]23C(=O)N[C@@H](Cc4ccccc4)C2[C@H](C)[C@@]2(C)O[C@H]2C3/C=C/C/C=C\CNC(=O)[C@@H](C)NC1=O` (stereo not given in full), the z-score in [1] was 0.767 (inactive); in assay [3] it was 0.961 (inactive); in assay [4] it was -1.13 (inactive); in assay [5], -0.826 (inactive); in assay [6], -0.967 (inactive); in assay [7], 0.338. For the same compound, the values for the z-score in [8], in [9] and in assay [10] were 0.848 (inactive), 1.65 (inactive) and 0.953, respectively. This compound also came in with a composite z-score in assay [2] of -0.444.
With `CCOC(=O)C1=C[C@@H](C(C)(C)C)N(S(=O)(=O)c2ccc(C)cc2)[C@H]1c1ccccc1`, the z-score was -0.492 (inactive) in assay [1]; -0.132 (inactive) in assay [3]; 0.457 (inactive) in assay [4]; -0.803 (inactive) in assay [5]; -0.0282 (inactive) in assay [6]; -0.667 in assay [7]. Moreover, the results for the z-score in assay [8], in assay [9] and in [10] were -0.707 (inactive), -0.655 (inactive) and -0.083, respectively. The composite z-score in assay [2] came to 0.407.
Regarding `O=C1C2C=CC(C(O)C=Cc3ccc([N+](=O)[O-])cc3)N(Nc3ccccc3)C2C(=O)N1c1ccccc1` (stereo not given), the z-score in assay [1] is -0.323 (inactive); in assay [3] it was 11 (active); in assay [4] it was 2.2 (inactive); in assay [5], 0.478 (inactive); in assay [6], 1.81 (inactive); in assay [7], -0.914. Moreover, the z-score in assay [8] was -1.72 (inactive); in assay [9], -2.96 (inactive); in assay [10] it was -2.32. In assay [2], this compound yielded a composite z-score of 0.424.
For the compound `CCOC(=O)C1=C[C@@H](C(C)(C)C)N(S(=O)(=O)c2ccc(C)cc2)[C@H]1c1cccc(Cl)c1`, the z-score in [1] was -1.11 (inactive); in assay [3], 1.26 (inactive); in assay [4], 1.03 (inactive); in assay [5], 0.223 (inactive); in [6], 0.39 (inactive); in assay [7] it was -0.98. The z-score in assay [8] is -0.789 (inactive); in [9] it was -0.842 (inactive); in assay [10], 0.196. The composite z-score in assay [2] is 0.522.
`C=C(C(=O)CC[C@@H](OC(=O)c1ccccc1-c1ccccc1C(=O)O)c1ccccc1OCCO)C(C)C`: the z-score in [1] was 0.0884 (inactive); in [3], 4.57 (inactive); in [4] it was 0.769 (inactive); in assay [5], 1.56 (inactive); in assay [6], 0.232 (inactive); in assay [7], 0.689. In addition, the z-score in assay [8] is -0.518 (inactive); in assay [9] it was -0.798 (inactive); in [10] it was -1.48. For the same compound, in assay [2], the composite z-score is 0.15.
With `CCOC(=O)C1=C[C@@H](c2ccccc2)N(S(=O)(=O)c2ccc(C)cc2)[C@H]1c1ccccc1`, the z-score in assay [1] is -0.388 (inactive); in assay [3], 13.8 (active); in [4], 2.21 (inactive); in assay [5], -0.657 (inactive); in [6], 0.708 (inactive); in assay [7], -0.8. Besides, the values for the z-score in assay [8], in assay [9] and in assay [10] were -0.395 (inactive), -0.395 (inactive) and 0.565, respectively. The same compound yielded a composite z-score in assay [2] of 0.119.
Turning to `C[C@@H]1ON(c2ccc(I)cc2)[C@H](c2ccc(OC(=O)OC(C)(C)C)cc2)[C@H]1C(=O)N1C(=O)OC[C@H]1Cc1ccccc1`, the z-score in assay [1] was 2.67 (inactive); in assay [3], 0.789 (inactive); in assay [4], -0.474 (inactive); in [5] it was 0.546 (inactive); in [6], -1.73 (inactive); in [7] it was 1.5. Moreover, the z-score is -5.57 (inactive) in [8], 0.237 (inactive) in assay [9] and 1.39 in assay [10]. In [2], this compound came in with a composite z-score of -0.191.
For `COC(=O)[C@@]1(Cc2ccc(OC)cc2)[C@H]2c3cc(C(=O)N4CCCC4)n(Cc4ccc(S(C)(=O)=O)cc4)c3C[C@H]2CN1C(=O)c1ccccc1`, the z-score in [1] was -1.08 (inactive); in assay [3], 2.29 (inactive); in assay [4], 0.326 (inactive); in assay [5], 0.6 (inactive); in assay [6], 0.617 (inactive); in assay [7], -0.688. In addition, the results for the z-score in [8], in assay [9] and in assay [10] were 0.385 (inactive), -0.389 (inactive) and -1.7, respectively. Besides, the composite z-score in assay [2] is 0.315.
For `COc1ccc([Si](C)(C)[C@@H]2[C@@H](CC(=O)N3Cc4ccccc4C[C@H]3CO)O[C@]3(C(=O)N(Cc4ccc(N5CCC5=O)cc4)c4ccccc43)[C@H]2C)cc1`, the z-score is 0.238 (inactive) in assay [1]; 5.02 (inactive) in [3]; 1.31 (inactive) in assay [4]; 0.538 (inactive) in assay [5]; 1.14 (inactive) in assay [6]; 0.0933 in assay [7]. Besides, the z-score in [8] is 0.669 (inactive); in assay [9], 0.841 (inactive); in [10] it was 2.36. Moreover, the composite z-score in assay [2] came out at 0.0253.
With `COc1ccc(C#Cc2ccc3c(c2)[C@]2(C(=O)N3)[C@H](c3ccc(OCCO)cc3)N3[C@H](c4ccccc4)[C@H](c4ccccc4)OC(=O)[C@H]3[C@@H]2C(=O)N2CCc3cc(OC)c(OC)cc3C2)cc1`, the z-score in [1] was -0.433 (inactive); in assay [3], 3.24 (inactive); in assay [4] it was 2.77 (inactive); in assay [5], 1.15 (inactive); in assay [6], 1.1 (inactive); in assay [7] it was -0.298. The results for the z-score in [8], in assay [9] and in assay [10] were 0.661 (inactive), 0.621 (inactive) and 0.27, respectively. In assay [2], the composite z-score was -0.261.
For the compound `COc1cc(NN2C(C(O)C3CCCCC3)C=CC3C(=O)N(c4ccccc4)C(=O)C32)cc(OC)c1OC` (stereo not given), the z-score in assay [1] is -1.02 (inactive); in assay [3], 1.73 (inactive); in assay [4], -0.35 (inactive); in assay [5] it was 1.36 (inactive); in assay [6], -1.16 (inactive); in [7], 1.37. The z-score in [8] is -3.07 (inactive); in assay [9], -5.15 (inactive); in assay [10], -5.24. In addition, in assay [2], the composite z-score is -0.441.
For `O=C(O)[C@H]1C[C@H]2C(=O)N[C@@H](Cc3ccccc3)C(=O)N2[C@H]1c1cccc(OCCO)c1`, the z-score in assay [1] is 0.262 (inactive); in [3] it was 4.38 (inactive); in assay [4], 0.547 (inactive); in assay [5] it was -2.49 (inactive); in [6] it was 0.204 (inactive); in assay [7] it was 0.146. Besides, the figures for the z-score in [8], in assay [9] and in assay [10] were -3.4 (inactive), -4.87 (inactive) and -2.33, respectively. In addition, the composite z-score in assay [2] was 0.121.
